# Source: PubChem BioAssay (NCATS)
# “And” between values parts separate entries of the source, which are not always exact repeats. Equal values may be shown once. Inconclusive results are not listed. Where a call stands in place of a potency, no number is given. Values without a mark were called inactive. The source made the active and inactive calls. Calls follow the shape of the dose curve; as a rule, active = well fitted curve in the direction sought with a large enough effect; inconclusive = small, poorly fitted or top-dose-only effect, or another doubt; inactive = no such curve, though single readings can be large; an effect the other way counts as inactive or inconclusive.
# How the values were obtained:
# [1] = Quantitative highthroughput screen to assess conditional lethalithy of NOMO1 cells grown in RPMI1640 with untreated serum (RPMI+s) (AID 1963876); also: nearly all actives have a fitted effect of over 35% in size; also: potency is read from the fitted curve at half-maximal effect
# Procedure, shortened: (§1)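 Each medium arm—HPLM with 10% dialyzed FBS, or RPMI1640 with 5 mM glucose and 10% untreated or dialyzed FBS—was screened against an 11-point, 3-fold compound titration for 48 h at 37 °C, with CellTiter-Glo luminescence as endpoint.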
# [2] = Quantitative highthroughput screen to assess conditional lethalithy of NOMO1 cells grown in RPMI1640 with dialyzed fetal bovine serum (RPMI+ds) (AID 1963877); also: nearly all actives have a fitted effect of over 30% in size; also: potency is read from the fitted curve at half-maximal effect; as to viability: series mostly up to about 46 µM
# Procedure, shortened: as §1
# [3] = Quantitative highthroughput screen to assess conditional lethalithy of NOMO1 cells grown in Human Plasma-Like Medium with dialyzed fetal bovine serum (HPLM+ds) (AID 1963878); also: nearly all actives have a fitted effect of over 35% in size; also: potency is read from the fitted curve at half-maximal effect
# Procedure, shortened: as §1
# [4] = Quantitative highthroughput screen to assess conditional lethalithy of P12 Ichikawa cells grown in Human Plasma-Like Medium with dialyzed fetal bovine serum (HPLM+ds) (AID 1963879); conditions: Potency: viability; also: nearly all actives have a fitted effect of over 35% in size; also: potency is read from the fitted curve at half-maximal effect; as to viability: series mostly up to about 46 µM
# Procedure, shortened: as §1
# [5] = Quantitative highthroughput screen to assess conditional lethalithy of P12 Ichikawa cells grown in RPMI1640 with dialyzed fetal bovine serum (RPMI+ds) (AID 1963880); conditions: Potency: P12-Ichikawa viability; also: nearly all actives have a fitted effect of over 35% in size; also: potency is read from the fitted curve at half-maximal effect
# Procedure, shortened: as §1
# [6] = Quantitative highthroughput screen to assess conditional lethalithy of P12 Ichikawa cells grown in RPMI1640 with untreated serum (RPMI+s) (AID 1963881); conditions: Potency: viability; also: nearly all actives have a fitted effect of over 35% in size; also: potency is read from the fitted curve at half-maximal effect; as to viability: series mostly up to about 46 µM
# Procedure, shortened: as §1
# [7] = Quantitative highthroughput screen to assess conditional lethalithy of SEM cells grown in Human Plasma-Like Medium with dialyzed fetal bovine serum (HPLM+ds) (AID 1963882); also: nearly all actives have a fitted effect of over 35% in size; also: potency is read from the fitted curve at half-maximal effect; as to viability: series mostly up to about 46 µM
# Procedure, shortened: as §1
# [8] = Quantitative highthroughput screen to assess conditional lethalithy of SEM cells grown in RPMI1640 with unreated serum (RPMI+s) (AID 1963883); also: nearly all actives have a fitted effect of over 35% in size; also: potency is read from the fitted curve at half-maximal effect
# Procedure, shortened: as §1
# [9] = Quantitative highthroughput screen to assess conditional lethalithy of SEM cells grown in RPMI1640 with dialyzed fetal bovine serum (RPMI+ds) (AID 1963884); also: nearly all actives have a fitted effect of over 35% in size; also: potency is read from the fitted curve at half-maximal effect; as to viability: series mostly up to about 46 µM
# Procedure, shortened: as §1
# [10] = Cellular viability qHTS for adrenocortical cancer (ACC) cell line SW-13 (AID 1963989); conditions: SW-13 ACC cells viability, CellTiter-Glo, 48 h; activity (max response): active compounds read low; also: nearly all actives have a fitted effect of over 65% in size; also: potency is read from the fitted curve at half-maximal effect;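 as to activity (max response): cells grown in serum-free medium with ITS supplement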
# Procedure, shortened: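 Viability was read as CellTiter-Glo luminescence after 48 h compound treatment (up to 46 uM final) of SW-13 cells grown serum-free; titration curves were fit with a four-parameter logistic model to give IC50 and efficacy.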
# [11] = Cellular viability qHTS for adrenocortical cancer (ACC) cell line NCI-H295R (AID 1963990); also: nearly all actives have a fitted effect of over 60% in size
# Procedure, shortened: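 CellTiter-Glo ATP luminescence, read 48 h after compound addition, measured viability of NCI-H295R adrenocortical cells grown serum-free with ITS. Final concentrations spanned up to 46 uM. Data normalized to DMSO and doxorubicin, fitted for IC50 and maximal response.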
SMILES,Potency [1],Potency [2],Potency [3],Potency [4],Potency [5],Potency [6],Potency [7],Potency [8],Potency [9],activity (max response) [10],Potency [11],Potency [10]
NC1CCC(Nc2nc(Nc3ccc(C(=O)N4CCCCC4)cc3)c3ncn(-c4cccc(F)c4)c3n2)CC1 (configuration not stated),inactive,inactive,inactive,inactive,inactive,inactive,inactive,inactive,inactive,–,–,–
COc1ccnc2[nH]cc(C(=O)C(=O)N3CCN(C(=O)c4ccccc4)C[C@@H]3C)c12,inactive,inactive,inactive,inactive,inactive,inactive,inactive,inactive,inactive,–,–,–
CC(=O)O[C@]1(C(C)=O)CC[C@H]2[C@@H]3C=C(C)C4=CC(=O)CC[C@]4(C)[C@@H]3CC[C@@]21C,inactive,inactive,inactive,inactive,inactive,inactive,inactive,inactive,inactive,–,–,–
CN(CC=CC#CC(C)(C)C)Cc1cccc2ccccc12,inactive,inactive,inactive,inactive,inactive,inactive,inactive,inactive,inactive,–,–,–
O=C1NC(=O)C(=Cc2ccc3nccnc3c2)S1,inactive,inactive,inactive,inactive,inactive,inactive,inactive,inactive,inactive,–,–,–
CC(C=CC1=C(C)CCCC1(C)C)=CC=CC(C)=CC(=O)Nc1ccc(O)cc1,30.3 µM (active),17.1 µM (active),15200 nM (active),6.05 µM (active),2.7 µM (active),6.05 µM (active),3400 nM (active),6050 nM (active),3030 nM (active),–,–,–
Cc1ccc([N+](=O)[O-])cc1S(=O)(=O)N(C)N=Cc1cnc2ccc(Br)cn12,0.0935 µM (active),0.105 µM (active),52.6 nM (active),0.166 µM (active),0.132 µM (active),0.132 µM (active),59 nM (active),66.2 nM (active),83.3 nM (active),–,–,–
COC(=O)[C@@H]1CC2=CC(=O)CC[C@]2(C)[C@@]23O[C@@H]2C[C@@]2(C)[C@H](CC[C@@]24CCC(=O)O4)[C@@H]13,inactive,inactive,inactive,inactive,inactive,inactive,inactive,inactive,inactive,–,–,–
Cc1cc(CS(=O)(=O)c2ccccc2)cc(OCc2ccc(CN3CCC[C@H]3CO)cc2)c1,1.05 µM (active),1.32 µM (active),662 nM (active),0.743 µM (active),1.18 µM (active),1.05 µM (active),590 nM (active),332 nM (active),526 nM (active),–,–,–
C[C@]12CCC3=C4CCC(=O)C=C4CC[C@@H]3[C@H]1CC[C@@]2(O)CC#N,inactive,inactive,inactive,inactive,inactive,inactive,inactive,inactive,inactive,–,–,–
Cc1[nH]c2ccccc2c1CCNCc1ccc(C=CC(=O)NO)cc1,0.743 µM (active),0.743 µM (active),526 nM (active),0.59 µM (active),0.662 µM (active),0.469 µM (active),209 nM (active),264 nM (active),264 nM (active),–,–,–
OC[C@H]1O[C@@H](Oc2ccc(O)cc2)[C@H](O)[C@@H](O)[C@H]1O,inactive,inactive,inactive,inactive,inactive,inactive,inactive,inactive,inactive,–,–,–
C#C[C@]1(O)CC[C@H]2[C@H]3CCc4cc(OC)ccc4[C@H]3CC[C@@]21C,inactive,inactive,inactive,inactive,inactive,inactive,inactive,inactive,inactive,–,–,–
CCC(CC)[C@H](NC(C)=O)[C@@H]1[C@H](O)[C@@H](C(=O)O)C[C@@H]1N=C(N)N,inactive,inactive,inactive,inactive,inactive,inactive,inactive,inactive,inactive,–,–,–
CC1(C)CCC[C@@]2(C)[C@@H]1CC[C@@]1(C)OC(=O)C[C@H]21,inactive,inactive,inactive,inactive,inactive,inactive,inactive,inactive,inactive,–,–,–
CC(NCc1ccc2c(c1)nc(NC(=O)c1ccc(-c3cn[nH]c3)s1)n2CC(C)(C)O)C(C)(C)C (configuration not stated),2.64 µM (active),2.64 µM (active),1480 nM (active),2.35 µM (active),2.64 µM (active),2.64 µM (active),26.4 nM (active),41.8 nM (active),18.7 nM (active),–,–,–
O=C(CS(=O)Cc1ccco1)NCC=CCOc1cc(CN2CCCCC2)ccn1 (configuration not stated),inactive,inactive,inactive,inactive,inactive,inactive,inactive,inactive,inactive,–,–,–
CN(C)CCc1c[nH]c2ccc(Cn3cncn3)cc12,1.05 µM (active),1.18 µM (active),833 nM (active),1.18 µM (active),0.935 µM (active),1.18 µM (active),372 nM (active),132 nM (active),264 nM (active),–,–,–

SMILES,Potency [1],Potency [2],Potency [3],Potency [4],Potency [5],Potency [6],Potency [7],Potency [8],Potency [9],activity (max response) [10],Potency [11],Potency [10]
CCCCCOC(=O)Nc1nc(=O)n([C@@H]2O[C@H](C)[C@@H](O)C2O)cc1F (some centres not stated),inactive,inactive,inactive,inactive,inactive,inactive,inactive,inactive,inactive,–,–,–
CC(C)(C)[N+]([O-])=Cc1ccc(S(=O)(=O)O)cc1S(=O)(=O)O,inactive,inactive,inactive,inactive,inactive,inactive,inactive,inactive,inactive,–,–,–
COc1cccc2c1C(=O)c1c(O)c3c(c(O)c1C2=O)C[C@@](O)(C(C)=O)C[C@H]3O[C@H]1C[C@H](N)[C@H](O)[C@H](C)O1,0.264 µM (active),0.235 µM (active),264 nM (active),0.264 µM (active),0.209 µM (active),0.209 µM (active),83.3 nM (active),46.9 nM (active),83.3 nM (active),–,–,–
COC(=O)[C@]12CCC(C)(C)C[C@@H]1[C@@H]1C(=O)C=C3[C@@]4(C)C=C(C#N)C(=O)C(C)(C)[C@@H]4CC[C@@]3(C)[C@]1(C)CC2,9.35 µM (active),8.33 µM (active),9350 nM (active),9.35 µM (active),8.33 µM (active),9.35 µM (active),7430 nM (active),9350 nM (active),6620 nM (active),–,–,–
CCOC(=O)N1CCN([N+]([O-])=NOc2cc(ON=[N+]([O-])N3CCN(C(=O)OCC)CC3)c([N+](=O)[O-])cc2[N+](=O)[O-])CC1,inactive,inactive,inactive,inactive,inactive,inactive,inactive,inactive,inactive,–,–,–
C=C1[C@H](n2cnc3c(=O)[nH]c(N)nc32)C[C@H](O)[C@H]1CO,18.7 µM (active),3.72 µM (active),4180 nM (active),2.64 µM (active),1.18 µM (active),2.96 µM (active),187 nM (active),526 nM (active),46.9 nM (active),–,–,–
CO[C@H]1C=CC=C(C)C(=O)NC2=CC(=O)C(NCCN(C)C)=C(C[C@@H](C)C[C@H](OC)[C@@H](O)[C@@H](C)C=C(C)[C@@H]1OC(N)=O)C2=O,0.743 µM (active),0.662 µM (active),662 nM (active),4.69 µM (active),0.935 µM (active),0.743 µM (active),166 nM (active),148 nM (active),118 nM (active),–,–,–
CC(C)c1ccc2oc3nc(N)c(C(=O)O)cc3c(=O)c2c1,inactive,inactive,inactive,inactive,inactive,inactive,inactive,inactive,inactive,-3.22% and -4.54%,inactive,–
COC(=O)C1=C(C)NC(C)=C(C(=O)OC(C)C)C1c1cccc2nonc12 (configuration not stated),inactive,inactive,inactive,inactive,inactive,inactive,inactive,inactive,inactive,6.25%,–,–
NC[C@@H]1O[C@@H](O[C@H]2[C@@H](O)[C@H](O[C@@H]3[C@@H](O)[C@@H](N)C[C@H](N)[C@H]3O[C@H]3O[C@H](CN)[C@@H](O)[C@@H](O)[C@H]3N)O[C@H]2CO)[C@H](N)[C@@H](O)[C@@H]1O,inactive,inactive,inactive,inactive,inactive,inactive,inactive,inactive,inactive,–,–,–
C[C@]12CC[C@@H]3c4ccc(O)cc4C[C@@H](CCCCCCCCCS(=O)CCCC(F)(F)C(F)(F)F)[C@H]3[C@H]1CC[C@H]2O (some centres not stated),inactive,inactive,inactive,inactive,inactive,inactive,inactive,inactive,inactive,-14.8%,inactive,–
COc1ccc(-n2c(C)c([N+](=O)[O-])c3ccc(O)cc32)cc1,inactive,inactive,inactive,inactive,inactive,inactive,inactive,inactive,inactive,3.14%,inactive,–
C[C@]12CC[C@@H]3c4ccc(O)cc4CC[C@H]3[C@H]1C[C@@H](O)[C@H]2O,inactive,inactive,inactive,inactive,inactive,inactive,inactive,inactive,inactive,–,–,–
CC(=O)O[C@H]1C[C@@H]2CC[C@H]3[C@H]4C[C@H]([N+]5(C)CCCCC5)[C@@H](OC(C)=O)[C@@]4(C)CC[C@@H]3[C@@]2(C)C[C@H]1[N+]1(C)CCCCC1,inactive,inactive,inactive,inactive,inactive,inactive,inactive,inactive,inactive,7.56%,inactive,–
N#CC(c1ccnc(NCCc2cccnc2)n1)c1nc2ccccc2s1 (configuration not stated),inactive,inactive,inactive,inactive,inactive,inactive,inactive,inactive,inactive,–,–,25.1 µM (active)
O=c1ccn([C@@H]2O[C@H](CO)[C@H](O)[C@H]2O)c(=O)[nH]1,inactive,inactive,inactive,inactive,inactive,inactive,inactive,inactive,inactive,–,–,–
Cc1csc(NC(=O)c2sc3nc4c(c(C(F)(F)F)c3c2N)CCC4)n1,inactive,inactive,inactive,inactive,inactive,inactive,inactive,inactive,inactive,-2.72%,inactive,–
